Experimental data: PubChem BioAssay

system: Neuregulin-1 EGF-like domain; assay: small molecules binding NRG1 EGF domain – biochemical, small-molecule microarray, 635 nm fluorescence, primary screen (AID 1081); conditions: higher = more signal;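 further: binding of the protein to compounds printed on small-molecule microarray slides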

| Structure (SMILES) | composite z-score |
| --- | --- |
| CC1CC/C=C\[C@H]2OC34C=CCN(c5ccc6ccccc6c5)C(=O)[C@H]3N(C(CO)C(C)C)C(=O)[C@@H]4C2C(=O)O1 (stereo not given in full) | 1.43 |
| COCCOC(=O)N1C(=O)[C@@]2(c3cc(C#CCC(C(=O)OC)C(=O)OC)ccc31)[C@H](c1ccc(OCCO)cc1)N1[C@H](c3ccccc3)[C@H](c3ccccc3)OC(=O)[C@H]1[C@@H]2C(=O)N1CCN(c2ncccn2)CC1 | 1.14 |
| CCOC(=O)[C@H]1C/C=C/C[C@H](C(=O)OCC)C(=O)O[C@H]2[C@@H](OC)O[C@H](CO)[C@@H](OC(=O)Nc3ccc(OC)cc3)[C@@H]2OC1=O | 0.94 |
| O=C1O[C@@H](c2ccccc2)[C@@H](c2ccccc2)N2[C@@H](c3ccc(O)cc3)[C@]3(C(=O)Nc4ccc(C#CC5=CCCCC5)cc43)[C@@H](C(=O)N3CCN(c4ncccn4)CC3)[C@H]12 | 1.2 |
| CCCCN1CC=CC23O[C@@H]4/C=C\CCC(C)OC(=O)C4[C@H]2C(=O)N(CCCCCCO)[C@@H]3C1=O (stereo not given in full) | 1.59 |
| CCOC(=O)C[C@H]1[C@H](OC(=O)c2ccc(-c3ccccc3)cc2)[C@@H](NC(=O)c2ccc3ccccc3n2)c2cc(OCCCO)ccc2N1C(=O)c1ccccc1 | 0.857 |
| COc1ccc(NN2C(C(O)c3ccccn3)C=CC3C(=O)N(C4CCCCC4)C(=O)C32)cc1 (stereo not given) | 1.17 |
| COc1cc(OC)c(C(O)C2C=CC3C(=O)N(c4ccccc4)C(=O)C3N2Nc2ccc(C#N)cc2)cc1Br (stereo not given) | 1.34 |
| COc1ccc([Si](C)(C)[C@H]2[C@H](CCn3cc([C@H](O)c4ccccc4)nn3)O[C@@]3(C(=O)N(Cc4ccc(N5CCOC5=O)cc4)c4ccccc43)[C@@H]2C)cc1 | -0.426 |
| CCCCC(CC)C(O)C1C=CC2C(=O)N(c3ccccc3)C(=O)C2N1Nc1ccc([N+](=O)[O-])cc1 (stereo not given) | 1.26 |
